PMC7862700, “An all-to-all approach to the identification of sequence-specific readers for epigenetic DNA modifications on cytosine”

What was measured:
Assay in all cases: DAPPL (digital affinity profiling via proximity ligation, sequencing); 10 mM Tris-HCl pH 7.5, 50 mM NaCl, 1 mM DTT, 4% glycerol, room temperature, 30 min; GST-TFs on glutathione beads, 16-mer random dsDNA library, 0.1% formaldehyde crosslink after washing; high values mean tight binding
FEV = target: T1, FEV (Homo sapiens, UniProt Q99581 1-238); settings: protein: recombinant; tags: N-terminal GST; dsDNA, one strand shown
T1 sequence: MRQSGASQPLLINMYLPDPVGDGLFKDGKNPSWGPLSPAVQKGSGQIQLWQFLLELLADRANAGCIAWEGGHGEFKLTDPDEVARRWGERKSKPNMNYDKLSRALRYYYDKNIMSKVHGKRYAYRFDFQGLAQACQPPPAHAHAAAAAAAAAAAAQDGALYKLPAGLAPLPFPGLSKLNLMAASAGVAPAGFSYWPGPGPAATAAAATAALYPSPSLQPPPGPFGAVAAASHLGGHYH
Procedure, shortened: (§1)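 GST fusions of human transcription factors were expressed in yeast and captured with glutathione beads. Once given DNA barcodes and pooled alongside a tag-only sample, they were incubated for 30 min at room temperature with 200 nmole of a random double-stranded 16-mer DNA library in Tris/NaCl/DTT/glycerol buffer, then washed, crosslinked (0.1% formaldehyde), proximity-ligated, PCR-amplified and sequenced on an Illumina NextSeq500. The binding signal of each hexamer is its read frequency for a factor divided by its frequency for the tag-only sample.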

ETV5 = ETV5 (Homo sapiens, UniProt P41161 1-510); settings: protein: recombinant; tags: N-terminal GST; dsDNA, one strand shown
ETV5, sequence (P41161 whole entry): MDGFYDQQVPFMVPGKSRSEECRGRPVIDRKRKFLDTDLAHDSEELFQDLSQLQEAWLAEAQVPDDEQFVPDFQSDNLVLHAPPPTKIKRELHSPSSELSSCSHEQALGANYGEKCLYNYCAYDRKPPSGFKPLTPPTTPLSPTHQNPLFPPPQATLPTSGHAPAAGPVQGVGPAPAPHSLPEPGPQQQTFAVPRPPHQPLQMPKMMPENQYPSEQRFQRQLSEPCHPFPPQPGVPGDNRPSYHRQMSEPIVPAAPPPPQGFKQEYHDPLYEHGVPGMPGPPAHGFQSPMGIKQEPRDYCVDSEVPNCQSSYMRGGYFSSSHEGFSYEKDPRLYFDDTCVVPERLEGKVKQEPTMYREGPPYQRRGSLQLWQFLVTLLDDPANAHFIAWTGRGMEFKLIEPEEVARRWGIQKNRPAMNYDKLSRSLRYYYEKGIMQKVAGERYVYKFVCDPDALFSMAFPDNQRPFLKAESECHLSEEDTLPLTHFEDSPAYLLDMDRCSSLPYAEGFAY
Procedure, shortened: as §1

HSF1 = HSF1 (Homo sapiens, UniProt Q00613 1-529); settings: protein: recombinant; tags: N-terminal GST; chain copies: 3; dsDNA, one strand shown
HSF1, sequence (Q00613 whole entry): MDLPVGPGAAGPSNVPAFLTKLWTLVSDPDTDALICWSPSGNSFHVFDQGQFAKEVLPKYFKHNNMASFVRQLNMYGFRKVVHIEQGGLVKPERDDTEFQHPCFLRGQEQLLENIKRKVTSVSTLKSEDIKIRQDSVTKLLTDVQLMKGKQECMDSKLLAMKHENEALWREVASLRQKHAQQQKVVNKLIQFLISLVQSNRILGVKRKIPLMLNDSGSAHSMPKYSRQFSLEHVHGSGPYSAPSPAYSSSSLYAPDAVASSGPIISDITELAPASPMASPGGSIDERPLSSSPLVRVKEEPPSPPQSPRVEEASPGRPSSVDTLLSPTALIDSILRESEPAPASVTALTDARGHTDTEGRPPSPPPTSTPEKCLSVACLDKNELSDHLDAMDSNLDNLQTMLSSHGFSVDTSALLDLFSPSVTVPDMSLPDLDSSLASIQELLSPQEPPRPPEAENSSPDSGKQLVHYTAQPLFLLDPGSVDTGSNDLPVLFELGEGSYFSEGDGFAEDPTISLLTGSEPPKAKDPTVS
Procedure, shortened: as §1

SPIC = target: T2, SPIC (Homo sapiens, UniProt Q8N5J4 1-248); settings: protein: recombinant; tags: N-terminal GST; dsDNA, one strand shown
T2 sequence: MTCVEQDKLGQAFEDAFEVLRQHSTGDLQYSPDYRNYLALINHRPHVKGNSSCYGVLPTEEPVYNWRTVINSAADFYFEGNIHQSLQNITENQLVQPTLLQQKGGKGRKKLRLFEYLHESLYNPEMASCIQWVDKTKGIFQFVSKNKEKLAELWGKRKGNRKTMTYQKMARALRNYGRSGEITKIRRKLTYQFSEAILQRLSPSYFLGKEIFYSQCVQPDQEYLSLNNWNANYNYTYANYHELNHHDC
Procedure, shortened: as §1

ELF4 = ELF4 (Homo sapiens, UniProt Q99607 1-663); settings: protein: recombinant; tags: N-terminal GST; dsDNA, one strand shown
ELF4, sequence (Q99607 whole entry): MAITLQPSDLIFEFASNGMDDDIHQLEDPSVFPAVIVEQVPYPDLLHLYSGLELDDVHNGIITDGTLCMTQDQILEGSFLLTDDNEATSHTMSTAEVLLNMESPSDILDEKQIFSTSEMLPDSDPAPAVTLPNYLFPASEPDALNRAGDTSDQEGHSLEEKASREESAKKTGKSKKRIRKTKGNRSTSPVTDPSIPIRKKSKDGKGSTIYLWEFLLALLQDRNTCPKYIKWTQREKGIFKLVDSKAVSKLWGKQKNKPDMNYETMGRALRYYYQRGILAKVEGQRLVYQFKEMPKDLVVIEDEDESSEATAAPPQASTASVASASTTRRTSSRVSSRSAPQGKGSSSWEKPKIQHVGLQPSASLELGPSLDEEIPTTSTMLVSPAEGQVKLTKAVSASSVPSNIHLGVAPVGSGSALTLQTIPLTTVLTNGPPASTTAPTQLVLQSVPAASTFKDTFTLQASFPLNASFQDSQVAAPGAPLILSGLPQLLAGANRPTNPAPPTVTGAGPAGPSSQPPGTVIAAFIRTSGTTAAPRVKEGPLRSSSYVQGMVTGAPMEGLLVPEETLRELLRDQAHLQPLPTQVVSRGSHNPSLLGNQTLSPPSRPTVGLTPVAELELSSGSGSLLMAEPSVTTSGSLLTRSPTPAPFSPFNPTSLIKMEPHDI
Procedure, shortened: as §1

ELK4 = target: T3, ELK4 (Homo sapiens, UniProt P28324-2 1-405); settings: protein: recombinant; tags: N-terminal GST; dsDNA, one strand shown
T3 sequence: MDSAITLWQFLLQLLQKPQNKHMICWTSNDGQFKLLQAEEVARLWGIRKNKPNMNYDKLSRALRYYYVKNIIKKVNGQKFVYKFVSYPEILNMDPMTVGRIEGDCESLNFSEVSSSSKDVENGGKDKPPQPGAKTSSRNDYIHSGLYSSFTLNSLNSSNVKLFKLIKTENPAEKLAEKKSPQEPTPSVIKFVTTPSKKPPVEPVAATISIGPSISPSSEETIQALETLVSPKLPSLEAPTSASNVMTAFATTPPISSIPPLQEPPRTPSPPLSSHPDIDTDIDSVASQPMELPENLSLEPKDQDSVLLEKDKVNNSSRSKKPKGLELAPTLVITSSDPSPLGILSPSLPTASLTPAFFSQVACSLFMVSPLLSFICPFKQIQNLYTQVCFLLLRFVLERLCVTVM
Procedure, shortened: as §1

ETV2 = target: T4, ETV2 (Homo sapiens, UniProt O00321 1-342); settings: protein: recombinant; tags: N-terminal GST; dsDNA, one strand shown
T4 sequence: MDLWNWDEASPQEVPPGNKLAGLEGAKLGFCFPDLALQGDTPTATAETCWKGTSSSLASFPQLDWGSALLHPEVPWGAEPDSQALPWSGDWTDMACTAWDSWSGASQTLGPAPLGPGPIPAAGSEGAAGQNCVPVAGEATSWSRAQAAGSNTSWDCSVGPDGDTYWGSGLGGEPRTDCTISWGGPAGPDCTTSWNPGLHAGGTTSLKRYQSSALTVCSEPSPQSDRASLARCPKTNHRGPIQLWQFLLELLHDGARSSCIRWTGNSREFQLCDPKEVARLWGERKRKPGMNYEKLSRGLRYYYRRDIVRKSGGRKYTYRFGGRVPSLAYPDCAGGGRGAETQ
Procedure, shortened: as §1

ELF3 = target: T5, ELF3 (Homo sapiens, UniProt P78545 1-371); settings: protein: recombinant; tags: N-terminal GST; dsDNA, one strand shown
T5 sequence: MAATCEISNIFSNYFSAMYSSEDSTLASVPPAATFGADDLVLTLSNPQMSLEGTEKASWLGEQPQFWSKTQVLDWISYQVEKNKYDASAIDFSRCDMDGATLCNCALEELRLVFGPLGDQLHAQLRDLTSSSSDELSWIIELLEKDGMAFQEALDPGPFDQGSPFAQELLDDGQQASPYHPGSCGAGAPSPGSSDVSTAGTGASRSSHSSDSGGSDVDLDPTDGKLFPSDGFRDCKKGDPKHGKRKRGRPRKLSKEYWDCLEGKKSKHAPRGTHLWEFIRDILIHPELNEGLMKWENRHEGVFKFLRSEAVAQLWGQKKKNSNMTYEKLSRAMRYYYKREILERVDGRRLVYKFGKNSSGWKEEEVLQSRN
Procedure, shortened: as §1

CRX = CRX (Homo sapiens, UniProt O43186 1-299); settings: protein: recombinant; tags: N-terminal GST; dsDNA, one strand shown
CRX, sequence (O43186 whole entry): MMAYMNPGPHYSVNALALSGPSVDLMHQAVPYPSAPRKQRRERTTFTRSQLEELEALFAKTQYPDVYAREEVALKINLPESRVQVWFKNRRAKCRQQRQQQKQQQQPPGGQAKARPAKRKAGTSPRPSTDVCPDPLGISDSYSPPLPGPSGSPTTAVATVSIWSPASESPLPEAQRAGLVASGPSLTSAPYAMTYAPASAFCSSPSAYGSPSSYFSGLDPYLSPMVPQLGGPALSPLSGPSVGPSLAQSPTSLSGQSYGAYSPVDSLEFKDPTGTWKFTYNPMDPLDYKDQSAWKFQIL
Procedure, shortened: as §1

ETV1 = ETV1 (Homo sapiens, UniProt P50549 1-477); settings: protein: recombinant; tags: N-terminal GST; dsDNA, one strand shown
ETV1, sequence (P50549 whole entry): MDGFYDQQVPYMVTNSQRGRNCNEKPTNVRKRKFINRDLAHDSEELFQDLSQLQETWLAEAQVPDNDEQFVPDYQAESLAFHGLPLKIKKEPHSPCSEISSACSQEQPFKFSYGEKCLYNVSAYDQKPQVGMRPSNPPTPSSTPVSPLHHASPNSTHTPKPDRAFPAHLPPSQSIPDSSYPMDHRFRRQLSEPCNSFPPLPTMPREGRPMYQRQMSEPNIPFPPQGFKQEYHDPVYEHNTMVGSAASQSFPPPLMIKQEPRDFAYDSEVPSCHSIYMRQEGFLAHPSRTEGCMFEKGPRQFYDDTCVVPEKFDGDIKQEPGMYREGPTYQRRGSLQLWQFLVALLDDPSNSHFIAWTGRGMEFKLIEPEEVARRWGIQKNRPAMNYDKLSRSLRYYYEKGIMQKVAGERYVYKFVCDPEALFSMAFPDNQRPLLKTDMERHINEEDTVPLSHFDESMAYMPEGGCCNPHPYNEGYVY
Procedure, shortened: as §1

ERF = target: T6, ERF (Homo sapiens, UniProt P50548 1-548); settings: protein: recombinant; tags: N-terminal GST; dsDNA, one strand shown
T6 sequence: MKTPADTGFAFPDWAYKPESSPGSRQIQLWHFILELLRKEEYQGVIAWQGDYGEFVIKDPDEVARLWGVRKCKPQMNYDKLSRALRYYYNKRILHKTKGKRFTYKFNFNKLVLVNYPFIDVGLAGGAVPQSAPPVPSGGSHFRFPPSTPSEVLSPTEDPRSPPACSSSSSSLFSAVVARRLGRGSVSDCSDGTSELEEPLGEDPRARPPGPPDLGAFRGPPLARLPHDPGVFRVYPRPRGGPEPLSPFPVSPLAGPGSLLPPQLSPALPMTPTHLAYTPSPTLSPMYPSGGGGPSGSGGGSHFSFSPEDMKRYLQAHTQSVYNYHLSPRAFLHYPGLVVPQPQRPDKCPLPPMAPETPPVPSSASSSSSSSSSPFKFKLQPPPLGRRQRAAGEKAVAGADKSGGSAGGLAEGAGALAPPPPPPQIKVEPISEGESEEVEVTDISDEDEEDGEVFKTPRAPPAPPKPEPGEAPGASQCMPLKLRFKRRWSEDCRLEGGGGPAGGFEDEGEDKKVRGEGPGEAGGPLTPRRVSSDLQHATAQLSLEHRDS
Procedure, shortened: as §1

ETV3L = target: T7, ETV3L (Homo sapiens, UniProt Q6ZN32 1-361); settings: protein: recombinant; tags: N-terminal GST; dsDNA, one strand shown
T7 sequence: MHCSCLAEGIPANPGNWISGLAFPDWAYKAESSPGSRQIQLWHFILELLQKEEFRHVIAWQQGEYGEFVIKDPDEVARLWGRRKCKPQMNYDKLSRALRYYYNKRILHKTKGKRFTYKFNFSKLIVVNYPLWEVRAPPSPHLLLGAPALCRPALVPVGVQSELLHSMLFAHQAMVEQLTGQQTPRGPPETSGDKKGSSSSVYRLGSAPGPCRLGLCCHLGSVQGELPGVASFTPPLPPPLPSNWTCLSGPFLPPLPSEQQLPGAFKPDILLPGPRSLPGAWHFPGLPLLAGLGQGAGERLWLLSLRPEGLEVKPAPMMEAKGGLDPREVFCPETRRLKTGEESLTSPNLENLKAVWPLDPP
Procedure, shortened: as §1

ETS2 = target: T8, ETS2 (Homo sapiens, UniProt P15036 1-469); settings: protein: recombinant; tags: N-terminal GST; dsDNA, one strand shown
T8 sequence: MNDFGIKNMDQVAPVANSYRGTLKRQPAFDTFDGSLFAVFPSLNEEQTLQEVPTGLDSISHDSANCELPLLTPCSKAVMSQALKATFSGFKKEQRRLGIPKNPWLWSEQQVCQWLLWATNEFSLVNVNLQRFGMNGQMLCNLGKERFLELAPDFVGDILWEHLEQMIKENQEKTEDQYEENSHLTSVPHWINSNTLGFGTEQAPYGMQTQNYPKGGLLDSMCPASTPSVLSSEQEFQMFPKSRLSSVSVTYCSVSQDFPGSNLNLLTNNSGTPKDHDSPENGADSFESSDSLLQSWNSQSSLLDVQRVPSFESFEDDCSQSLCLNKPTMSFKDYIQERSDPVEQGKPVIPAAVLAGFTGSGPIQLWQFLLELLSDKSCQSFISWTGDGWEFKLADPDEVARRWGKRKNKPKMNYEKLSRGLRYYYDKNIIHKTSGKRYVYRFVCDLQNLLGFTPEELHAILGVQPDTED
Procedure, shortened: as §1

SPDEF = target: T9, SPDEF (Homo sapiens, UniProt O95238 1-335); settings: protein: recombinant; tags: N-terminal GST; dsDNA, one strand shown
T9 sequence: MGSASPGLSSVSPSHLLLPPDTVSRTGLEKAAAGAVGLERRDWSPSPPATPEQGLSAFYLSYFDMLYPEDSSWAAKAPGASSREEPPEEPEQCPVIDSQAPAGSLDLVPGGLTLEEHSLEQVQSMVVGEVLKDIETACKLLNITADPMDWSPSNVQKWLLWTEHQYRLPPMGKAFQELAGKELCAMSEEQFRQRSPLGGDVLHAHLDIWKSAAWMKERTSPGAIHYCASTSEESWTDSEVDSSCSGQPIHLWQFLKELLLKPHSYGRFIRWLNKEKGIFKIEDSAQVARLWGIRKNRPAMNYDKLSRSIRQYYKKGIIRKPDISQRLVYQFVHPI
Procedure, shortened: as §1

ETV7 = target: T10, ETV7 (Homo sapiens, UniProt Q9Y603 1-341); settings: protein: recombinant; tags: N-terminal GST; dsDNA, one strand shown
T10 sequence: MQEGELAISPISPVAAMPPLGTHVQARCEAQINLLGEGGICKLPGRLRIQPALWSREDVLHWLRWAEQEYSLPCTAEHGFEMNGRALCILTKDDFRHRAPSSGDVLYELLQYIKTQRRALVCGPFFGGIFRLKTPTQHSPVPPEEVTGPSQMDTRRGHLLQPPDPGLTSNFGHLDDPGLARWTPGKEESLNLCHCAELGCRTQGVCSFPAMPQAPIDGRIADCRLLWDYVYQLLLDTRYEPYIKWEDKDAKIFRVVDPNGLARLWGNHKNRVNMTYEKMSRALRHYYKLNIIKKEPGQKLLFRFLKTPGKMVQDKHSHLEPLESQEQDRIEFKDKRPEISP
Procedure, shortened: as §1

ELF5 = target: T11, ELF5 (Homo sapiens, UniProt Q9UKW6-2 1-255); settings: protein: recombinant; tags: N-terminal GST; dsDNA, one strand shown
T11 sequence: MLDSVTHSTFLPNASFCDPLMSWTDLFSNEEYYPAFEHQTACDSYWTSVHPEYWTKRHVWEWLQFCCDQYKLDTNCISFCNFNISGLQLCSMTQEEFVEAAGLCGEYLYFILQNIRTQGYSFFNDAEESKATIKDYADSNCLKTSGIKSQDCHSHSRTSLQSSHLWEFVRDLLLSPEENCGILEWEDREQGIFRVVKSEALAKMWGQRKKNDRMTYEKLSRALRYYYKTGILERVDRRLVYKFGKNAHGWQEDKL
Procedure, shortened: as §1

ETV3 = target: T12, ETV3 (Homo sapiens, UniProt P41162-2 1-143); settings: protein: recombinant; tags: N-terminal GST; dsDNA, one strand shown
T12 sequence: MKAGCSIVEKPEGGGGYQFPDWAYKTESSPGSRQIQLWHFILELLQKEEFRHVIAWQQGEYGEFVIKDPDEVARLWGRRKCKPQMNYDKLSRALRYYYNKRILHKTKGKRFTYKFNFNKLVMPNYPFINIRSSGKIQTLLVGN
Procedure, shortened: as §1

ETV6 = ETV6 (Homo sapiens, UniProt P41212 1-452); settings: protein: recombinant; tags: N-terminal GST; dsDNA, one strand shown
ETV6, sequence (P41212 whole entry): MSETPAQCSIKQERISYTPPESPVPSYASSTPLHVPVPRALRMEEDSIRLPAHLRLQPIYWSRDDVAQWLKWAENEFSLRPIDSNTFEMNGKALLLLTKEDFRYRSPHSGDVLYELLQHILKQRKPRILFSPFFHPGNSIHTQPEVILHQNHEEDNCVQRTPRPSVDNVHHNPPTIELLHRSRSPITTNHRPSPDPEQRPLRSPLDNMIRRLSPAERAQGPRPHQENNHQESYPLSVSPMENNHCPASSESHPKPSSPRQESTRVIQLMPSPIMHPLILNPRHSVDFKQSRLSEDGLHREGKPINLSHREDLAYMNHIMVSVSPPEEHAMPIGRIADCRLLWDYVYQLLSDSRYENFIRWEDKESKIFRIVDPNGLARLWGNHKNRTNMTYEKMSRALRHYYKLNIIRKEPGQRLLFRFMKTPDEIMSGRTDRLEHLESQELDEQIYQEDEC
Procedure, shortened: as §1

## CGATTA
FEV
  binding signal: 1.09 fold enrichment (6-mer frequency, TF over GST control)
ETV5
  binding signal: 1.08 fold enrichment (6-mer frequency, TF over GST control)
HSF1
  binding signal: 2.19 fold enrichment (6-mer frequency, TF over GST control)
SPIC
  binding signal: 1.12 fold enrichment (6-mer frequency, TF over GST control)
ELF4
  binding signal: 1.14 fold enrichment (6-mer frequency, TF over GST control)
ELK4
  binding signal: 1.18 fold enrichment (6-mer frequency, TF over GST control)
ETV2
  binding signal: 1.13 fold enrichment (6-mer frequency, TF over GST control)
ELF3
  binding signal: 1 fold enrichment (6-mer frequency, TF over GST control)
CRX
  binding signal: 3.25 fold enrichment (6-mer frequency, TF over GST control)
ETV1
  binding signal: 1.13 fold enrichment (6-mer frequency, TF over GST control)
ERF
  binding signal: 1.07 fold enrichment (6-mer frequency, TF over GST control)
ETV3L
  binding signal: 1.23 fold enrichment (6-mer frequency, TF over GST control)
ETS2
  binding signal: 1.08 fold enrichment (6-mer frequency, TF over GST control)
SPDEF
  binding signal: 1.09 fold enrichment (6-mer frequency, TF over GST control)
ETV7
  binding signal: 1.18 fold enrichment (6-mer frequency, TF over GST control)
ELF5
  binding signal: 1.11 fold enrichment (6-mer frequency, TF over GST control)
ETV3
  binding signal: 1.18 fold enrichment (6-mer frequency, TF over GST control)
ETV6
  binding signal: 1.13 fold enrichment (6-mer frequency, TF over GST control)
